# Data reported in PubChem BioAssay (NCATS).
# Test: qHTS profiling of the MIPE4 collection as inhibitors of Plasmodium falciparum (DD2) proliferation (AID 743345)
# Conditions: P. falciparum Dd2 in erythrocytes, SYBR Green DNA, 72 h; at 28.5 µM (top of the series) unless noted
# Method in brief: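 Erythrocytes infected with P. falciparum (0.3% parasitemia, 2.5% hematocrit) incubated with compounds 72 h at 37 C, 5% CO2. Lysis with saponin/Triton buffer containing SYBR Green I, overnight at room temperature in the dark; DNA fluorescence (485/535 nm) normalised to 0.29 uM artemisinin and DMSO.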
row,Compound,"parasite growth remaining, % of DMSO control (lower = more inhibition) [%]"
1,Cc1cc(=O)oc2cc(O)ccc12,101
2,O=C(NC(Cc1cc(=O)[nH]c2ccccc12)C(=O)O)c1ccc(Cl)cc1 (stereo not drawn),96.8
3,CC(=O)NC[C@H]1CN(c2ccc(N3CCOCC3)c(F)c2)C(=O)O1,87.8
4,CCOC(=O)c1c(C)n(C)c2ccc(O)cc12,93.3
5,CC[C@]1(O)C[C@H]2CN(CCc3c([nH]c4ccccc34)[C@@](C(=O)OC)(c3cc4c(cc3OC)N(C=O)[C@H]3[C@@](O)(C(=O)OC)[C@H](OC(C)=O)[C@]5(CC)C=CCN6CC[C@]43[C@@H]65)C2)C1,18
6,Cc1nccn1CC1CCc2c(c3ccccc3n2C)C1=O (stereo not drawn),80.4
7,CC(S)C(=O)NCC(=O)O (stereo not drawn),123
8,CN(C)c1ccc(O)c2c1C[C@H]1C[C@H]3[C@H](N(C)C)C(=O)C(C(N)=O)=C(O)[C@@]3(O)C(=O)C1=C2O,9.85
9,Cn1c(NCCN(CCO)CCCc2ccc([N+](=O)[O-])cc2)cc(=O)n(C)c1=O,76.1
10,CC1=C(C)C(=O)C(C(CCCCCC(=O)O)c2ccccc2)=C(C)C1=O (stereo not drawn),87.9
11,CCOc1cc(CC(=O)N[C@@H](CC(C)C)c2ccccc2N2CCCCC2)ccc1C(=O)O,123
12,COC1=C(OC)C(=O)C(CCCCCCCCCCO)=C(C)C1=O,84.8
13,CN(C)C(=O)COC(=O)Cc1ccc(OC(=O)c2ccc(N=C(N)N)cc2)cc1,93
14,COC(=O)C1=C(C)NC(C)=C(C(=O)OC(C)C)C1c1cccc2nonc12 (stereo not drawn),96.4
15,CCC(C)(Oc1ccc(C2(c3ccc(OC(C)(CC)C(=O)O)cc3)CCCCC2)cc1)C(=O)O (stereo not drawn),98.3
16,O=C(NCCO[N+](=O)[O-])c1cccnc1,87
17,Oc1ccc(OCc2ccccc2)cc1,123
18,O=C(O)c1cccc(-c2noc(-c3ccccc3F)n2)c1,96.1
19,COC(=O)N[C@H](C(=O)N[C@@H](Cc1ccccc1)[C@@H](O)CN(Cc1ccc(-c2ccccn2)cc1)NC(=O)[C@@H](NC(=O)OC)C(C)(C)C)C(C)(C)C,18.2

row,Compound,"parasite growth remaining, % of DMSO control (lower = more inhibition) [%]"
1,CN(C)CCc1c[nH]c2ccc(Cn3cncn3)cc12,102
2,Cc1ccc(S(=O)(=O)NC(=O)NN2CC3CCCC3C2)cc1 (stereo not drawn),13.9
3,CCCCc1ccc2nc(NC(=O)OC)[nH]c2c1,85.9
4,CCC[C@@H]1C[C@@H](C(=O)N[C@@H]([C@H]2O[C@H](SC)[C@H](O)[C@@H](O)[C@H]2O)[C@@H](C)O)N(C)C1,50.3
5,CC1(C)CCC(C)(C)c2cc(NC(=O)c3ccc(C(=O)O)cc3)ccc21,86.1
6,Cc1cc(=O)c2c(O)c3c(O)cc(=O)c4c3c3c(cc(O)c1c23)C(C)(C)C=4O,23.7
7,O=c1oc2cc(O)ccc2s1,123
8,O=C1CCc2ccc(OCCCCN3CCN(c4cccc(Cl)c4Cl)CC3)cc2N1,65.1
9,Nc1cc(C(Cl)=C(Cl)Cl)c(S(N)(=O)=O)cc1S(N)(=O)=O,102
10,Cc1nc(-c2ccc(OCC(C)C)c(C#N)c2)sc1C(=O)O,91.7
11,Clc1ccc(C(Cn2ccnc2)OCc2ccsc2Cl)c(Cl)c1 (stereo not drawn),7.57
12,C=C(c1ccc(C(=O)O)cc1)c1cc2c(cc1C)C(C)(C)CCC2(C)C,81.7
13,COc1c(O)cc2c(c1O)[C@@H]1O[C@H](CO)[C@@H](O)[C@H](O)[C@H]1OC2=O,100
14,CC(C)c1nc(CN(C)C(=O)N[C@H](C(=O)N[C@@H](Cc2ccccc2)C[C@H](O)[C@H](Cc2ccccc2)NC(=O)OCc2cncs2)C(C)C)cs1,66.3
15,Cc1ncc([N+](=O)[O-])n1CC(C)O (stereo not drawn),95.7
16,CN(c1nccc(=O)[nH]1)C1CCN(c2nc3ccccc3n2Cc2ccc(F)cc2)CC1,81.9
17,Cc1ccc(C(=O)c2cc(O)c(O)c([N+](=O)[O-])c2)cc1,93.6
18,O=C(O)c1cn(-c2ccc(F)cc2)c2cc(N3CCNCC3)c(F)cc2c1=O,67.2
19,CCC1=C(C)CN(C(=O)NCCc2ccc(S(=O)(=O)NC(=O)NC3CCC(C)CC3)cc2)C1=O (stereo not drawn),91.8
